Assay outcomes from PubChem.
CHT inh = inhibits the human high affinity choline transporter; Q9GZV3; CHT-expressing cells, membrane potential dye, choline response; hits give low values; B-score at 10 µM; hit rate 0.86% among 310,000;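 active = B-score over 3 SD under the library average, and starting fluorescence ratio not unusually high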;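 note: choline stimulus applied at its EC90 after an EC20 pre-addition; B-score computed on integrated fluorescence ratio after choline addition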
EP2 antag = blocks the human prostaglandin E2 receptor EP2 | inhibition, % at 25 µM | hit rate 0.52% among 260,000 | P43116 | AID 1422 | C6 glioma cells expressing human EP2, cAMP TR-FRET; cells stimulated with saturating PGE2;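 active = percent inhibition above 40 after rounding to a whole number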;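 note: rat C6 glioma host cells with rolipram phosphodiesterase inhibitor present; the protocol text gives 20 µM as final concentration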
Target sequence (P43116 whole entry, looked up): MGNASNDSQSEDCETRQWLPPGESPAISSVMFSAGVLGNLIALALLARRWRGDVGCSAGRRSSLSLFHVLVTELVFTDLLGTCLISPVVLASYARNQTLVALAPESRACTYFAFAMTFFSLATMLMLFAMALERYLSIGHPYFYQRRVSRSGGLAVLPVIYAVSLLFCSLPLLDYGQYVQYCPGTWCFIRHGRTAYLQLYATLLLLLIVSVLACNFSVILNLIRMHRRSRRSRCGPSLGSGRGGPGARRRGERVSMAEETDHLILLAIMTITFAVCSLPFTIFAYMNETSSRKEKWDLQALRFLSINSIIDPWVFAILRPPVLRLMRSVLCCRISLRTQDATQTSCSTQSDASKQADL
EP2 modulator = modulates human prostaglandin E2 receptor EP2 signaling. P43116. hit rate 0.83% among 260,000. EP2-expressing cells, cAMP HTRF FRET, PGE2 co-stimulation. induction, % at 25 µM;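 active = compounds whose cAMP rise, as percent of the full-agonist control response, exceeds 60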;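 note: rat C6 glioma line stably carrying human EP2 under a CMV promoter; the protocol text gives 20 µM as final concentration; 100% = response of wells given 1 µM PGE2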
CHT allo act = allosteric activators of human choline transporter CHT; CHT-expressing cells, membrane potential dye, choline EC20; hits give high values; LV-AA mutant CHT in HEK293 cells; B-score at 10 µM; hit rate 0.49% among 310,000; AID 488977;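 active = initial fluorescence not abnormally high and integrated response B-score, plate-corrected, over 3 SD above library mean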
Numbers without * were called inactive; i = inactive; nt = not tested or not shown; ! = repeats disagree. Hits are enriched below; roughly 2.1% of the tested compounds scored in any of these assays.

SMILES	CHT inh	EP2 antag	EP2 modulator	CHT allo act
CC(C)(C)C(=O)CNS(=O)(=O)c1ccc(S(=O)(=O)N2CCCC2)cc1	nt	8	-35	nt
On1c2c(c3c4nonc4ccc31)CCCC2	-11*	9	-31	i
CC1=NN(c2ccccc2)C(=O)C1C=Nc1ccccc1O (configuration not stated)	-5.2*	6	-27	i
CC(=O)C(C(C)=O)c1c(Cl)c(O)c(O)c2c(C(=O)c3ccccc3)coc12	i	57*	-27	i
COCCCNC(=S)N(Cc1ccccc1)Cc1cc2cc(C)c(C)cc2[nH]c1=O	nt	9	-27	nt
CC(C)n1c(O)c(N=NC(=O)Cn2ccc(C(F)(F)F)n2)c2ccccc21	i	4	21	i
Cc1cc2ccccc2n1CCCNS(=O)(=O)c1ccc2[nH]c(=O)[nH]c(=O)c2c1	nt	9	-43	nt
CC(C)=CCc1c2c(c3occ(-c4ccc(O)c(O)c4)c(=O)c3c1O)C=CC(C)(C)O2	nt	41*!	37	nt
Cn1cc(/C(Cc2ccccc2)=N\O)c2ccccc21	i	5	64*	i
Cc1ccn2c(NC(=O)C(C)(C)Oc3ccc(Cl)cc3)c(-c3cccs3)nc2c1	-7.9*	24	-14	i
Cc1cc(NC(=O)c2cnn3c(C(F)(F)F)cc(-c4ccccc4)nc23)no1	i	51*	-55	i
CC(c1ccccc1)n1cc(C(=O)NCCCN2CCOCC2)nn1 (configuration not stated)	nt	9	-38	nt
Cc1occc1-c1nnc(SCC(=O)N2CCN(c3ccccc3F)CC2)n1C	i	7	75*!	i
Cc1ccc(Cc2cnc(NC(=O)CSc3ncccn3)s2)cc1	nt	7	-8	nt
COc1cc2c(cc1OC)C(c1ccc(-c3ccccc3Cl)o1)=NCC2	i	4	21	6.6*
O=C(Nc1cccc(C2=NCCN2)c1)Nc1cccc(C2=NCCN2)c1	i	nt	nt	i
CS(=O)(=O)Nc1ccc(Cc2ccc(NS(C)(=O)=O)cc2)cc1	i	5	3	i
Cc1ccc[n+](CC(=O)c2ccc(NC(=O)c3ccccc3)cc2)c1C	i	nt	nt	i
Nc1[nH]n2c(=O)c3c(nc2c1N=Nc1ccc(Cl)cc1)CCCC3	i	11	64*	i
COc1cccc(NC(=O)CSc2nc3cc(OC)ccc3cc2C#N)c1	nt	6	67*	nt
COc1ccc(-c2noc(COc3ccc4c(c3)OCO4)n2)cc1OC	i	10	-47	i
CC(C)CO/C(=N/S(=O)(=O)c1ccccc1)c1ccccc1	i	1	65*	i
Cn1nc(CCC(=O)NC2(c3ccccc3)CCCC2)c2ccccc2c1=O	nt	6	14	nt
O=C1NN(c2ccccc2)C(=O)/C1=C\c1cccc(OC(=O)c2cccs2)c1	i	40*	-42	i
COC(=O)C1=C(C)N(C)C(C)=C(C(=O)OC)C1c1ccccn1	i	14	6	i
SMILES	CHT inh	EP2 antag	EP2 modulator	CHT allo act
O=C(CCC1CCCC1)c1c(O)c2ccccc2oc1=O	i	13	-4	i
O=C(CSc1nnc(-c2cccs2)o1)N1CCCCCC1	nt	19	13	nt
Cc1cccc(OCC(=O)Nc2nc3ccc(F)cc3s2)c1	nt	7	-13	nt
C[C@H]1[C@H](C)OC(=O)C[C@H](O)C[C@H](O)C[C@H](O)CC[C@H](O)[C@H](O)CC(=O)C[C@H](O)[C@H](C(=O)O)[C@H](O)C[C@H](O[C@H]2O[C@@H](C)[C@H](O)[C@@H](N)[C@@H]2O)C=CC=CC=CC=CCCC=CC=C[C@@](C)(O)[C@H]1O	nt	44*	20	nt
Cc1ccc(OCCCCNC2CCCCC2)c(C)c1	i	10	-9	i
COC(=O)c1ccc(/C=C/C2=CCN(C)CC2)cc1	nt	nt	-35	nt
Cc1cc2n(n1)C(c1cn(-c3ccccc3)nc1C)Nc1c(C)cccc1-2 (configuration not stated)	i	1	37	i
CC1(C)CC(N(Cc2ccccn2)Cc2cccc3ncccc23)CC(C)(C)N1	nt	7	-25	nt
CC(C)N(C(=O)CSc1nc(-c2ccccc2)nc2ccccc12)C(C)C	nt	15	36	nt
CCOc1ccc(-n2nc3c(=O)[nH]nc(C)c3c2C)cc1	i	7	29	i
CCOC(=O)C1=C(c2ccccc2)OC(N)=C(C#N)C1c1cccs1 (configuration not stated)	i	6	22	i
c1ccc(Cn2c(-c3ccco3)nc3nc4ccccc4nc32)cc1	i	17	62*	i
COc1ccc(CN(Cc2cccn2C)S(=O)(=O)c2ccc(C)cc2)cc1	i	7	72*	i
CN(Cc1ccccc1)C(=O)CC(c1ccccc1)c1cc(Cl)ccc1O (configuration not stated)	i	nt	61*	i
Nc1c(C(=O)OCC2CCCO2)c2nc3ccccc3nc2n1-c1ccc2c(c1)OCCO2 (configuration not stated)	i	80*	-44	i
CCN(CC)C(=O)CSc1nc(C)c(C)c(=O)[nH]1	nt	4	-4	nt
CC(=O)N(C)c1ccc(NC(=O)C(c2ccccc2)c2ccccc2)cc1	i	nt	nt	i
Cc1ccccc1NC1=NC(=S)N(c2ccccc2)C12CCCCC2	i	9	62*	i
CCOc1ccc2[nH]c(=O)c(CN(Cc3cccs3)S(=O)(=O)c3ccccc3Cl)cc2c1	nt	16	7	nt
CC(C)c1ccc(NC2CCCN(C(=O)c3ccc4nccnc4c3)C2)cc1 (configuration not stated)	i	nt	nt	i
O=C(NNS(=O)(=O)c1ccccc1[N+](=O)[O-])c1ccccc1Cl	i	10	13	i
Cc1ccc2nc(SCC(=O)Nc3cc(Cl)ccc3Cl)c(C#N)cc2c1	nt	13	6	nt
O=C(Nc1ccc(Cl)c(C(F)(F)F)c1)NC1CC2CCCC(C1)N2C1CC1 (configuration not stated)	i	41*	nt	i
Cc1ccc(NS(=O)(=O)c2ccc(C(=O)N3CC(C)CC(C)C3)cc2)cc1 (configuration not stated)	i	nt	nt	10*
NC(=O)c1nnn(Cc2cc(Cl)c(C(=O)c3ccc(Cl)cc3)c(Cl)c2)c1N	nt	44*	-15	nt
SMILES	CHT inh	EP2 antag	EP2 modulator	CHT allo act
CCOc1ccc2[nH]c(=O)c(CN(Cc3cccnc3)C(=O)c3ccc(OC)c(OC)c3)cc2c1	nt	9	-3	nt
CCCN(CCC)CCCNC(=O)c1cn(CC)c2ccc(S(=O)(=O)N3CCOCC3)cc2c1=O	i	nt	nt	i
CC(C)N(CCC(=O)c1ccc2ccccc2c1)Cc1ccccc1	i	76*	-11	i
CC(C)(C)NC(=O)CSc1nc2cc3c(cc2cc1Cc1ccccc1)OCO3	nt	10	81*	nt
CCOC(=O)c1nnn(-c2nonc2-n2cccc2)c1CN1CCCCC1	i	11	63*	i
N#Cc1c(-c2ccc3c(c2)OCO3)cc(-c2ccc(F)cc2)nc1N	nt	22	61*	nt
COc1cc(/C=C2\S/C(=N/S(=O)(=O)c3ccc(C)cc3)NC2=O)c([N+](=O)[O-])cc1OC	-7.4*	2	12	i
Cc1ccc2c(c1)N(CC(=O)N1c3ccccc3Sc3ccccc31)C(=O)CO2	nt	9	63*	nt
O=C(COc1cccc2cccnc12)N/N=C1\SCC(=O)N1CCc1ccccc1	i	9	-80	i
Cn1c(C(=O)N(Cc2ccccc2)Cc2cccs2)cc2sccc21	i	3	65*!	i
